According to PubChem BioAssay (Tox21):
Records with an inconclusive call do not appear. The source made the active and inactive calls. Calls follow the shape of the dose curve; as a rule, active = well fitted curve in the direction sought with a large enough effect in the repeat runs; inconclusive = weak or mixed curves; inactive = no such curve, though single readings can be large; an effect the other way counts as inactive or inconclusive.

Tests used:
[1] = qHTS RealTime-Glo MT Cell Viability Assay in HEK293 cells - 0 hour (AID 1224880); also: top concentration of the series differs between compounds; nearly all actives have a fitted effect of over 45% in size
How it was run: (§1)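 Viable HEK293 cells reduce a cell-permeant prosubstrate; the product diffuses out and is consumed by NanoLuc in the medium to give light. Compounds went in after a 5 h incubation and plates were read over the treatment course.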

[2] = A CellTox Green Cytotoxicity Assay to monitor cytotoxicity in HEK293 cells - 32 hour (AID 1224881); also: nearly all actives have a fitted effect of over 40% in size
How it was run: (§2)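 Fluorescence intensity, read at 0, 8, 16, 24, 32 and 40 h of compound treatment, reflected dye binding to DNA of dead HEK293 cells; compounds (23 nL, DMSO) were added 5 h after plating cells with reagent.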

[3] = A CellTox Green Cytotoxicity Assay to monitor cytotoxicity in HepG2 cells - 0 hour (AID 1224882); also: nearly all actives have a fitted effect of over 35% in size
How it was run: (§3)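 Using 1536-well format, dye-containing HepG2 suspension was seeded, allowed 5 h at 37 C/5% CO2, dosed by pintool with compounds, positive and negative controls, and imaged for fluorescence across 40 h.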

[4] = A CellTox Green Cytotoxicity Assay to monitor cytotoxicity in HepG2 cells - 32 hour (AID 1224883); also: nearly all actives have a fitted effect of over 50% in size
How it was run: as §3

[5] = A CellTox Green Cytotoxicity Assay to monitor cytotoxicity in HEK293 cells - 8 hour (AID 1224884); also: nearly all actives have a fitted effect of over 35% in size
How it was run: as §2

[6] = qHTS RealTime-Glo MT Cell Viability Assay in HepG2 cells - 16 hour (AID 1224885); also: nearly all actives have a fitted effect of over 50% in size
How it was run: (§4)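 qHTS, HepG2, 600 cells/well, RealTime-Glo (NanoLuc + prosubstrate) added with cells; 5 h preincubation; DMSO compound addition; 37 C; luminescence at 0/8/16/24/32/40 h.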

[7] = qHTS RealTime-Glo MT Cell Viability Assay in HEK293 cells - 24 hour (AID 1224886); also: top concentration of the series differs between compounds; nearly all actives have a fitted effect of over 50% in size
How it was run: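 Assay medium contained NanoLuc luciferase plus cell-permeant prosubstrate, added with HEK293 cells at 600 cells/well. After 5 h at 37 C/5% CO2 compounds were added; plates stayed at 37 C for 40 h with serial luminescence reads.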

[8] = qHTS RealTime-Glo MT Cell Viability Assay in HEK293 cells - 8 hour (AID 1224887); also: top concentration of the series differs between compounds; nearly all actives have a fitted effect of over 50% in size
How it was run: as §1

[9] = A CellTox Green Cytotoxicity Assay to monitor cytotoxicity in HEK293 cells - 16 hour (AID 1224888); also: nearly all actives have a fitted effect of over 35% in size
How it was run: as §2

[10] = qHTS RealTime-Glo MT Cell Viability Assay in HepG2 cells - 0 hour (AID 1224889); also: nearly all actives have a fitted effect of over 50% in size
How it was run: as §4
% is scaled to controls: 0 for no effect and ±100 for the full control effect.

CCC(=O)c1cccc(Cl)c1
inactive: outcome [1] | Potency [2] | Potency [3] | Potency [4] | Potency [5] | outcome [6] | Potency [7] | Potency [8] | Potency [9] | Potency [10]

CC(C)[N+](C)(C)CC(O)COc1cccc2ccccc12 (stereo not drawn)
inactive: outcome [1] | Potency [2] | Potency [3] | Potency [4] | Potency [5] | outcome [6] | Potency [7] | Potency [8] | Potency [9] | Potency [10]

C[C@H](O)C(=O)Nc1c(I)c(C(=O)NC(CO)CO)c(I)c(C(=O)NC(CO)CO)c1I
inactive: outcome [1] | Potency [2] | Potency [3] | Potency [4] | Potency [5] | outcome [6] | Potency [7] | Potency [8] | Potency [9] | Potency [10]

C=CC(=O)OCCCCCC
inactive: outcome [1] | Potency [2] | Potency [3] | Potency [4] | Potency [5] | outcome [6] | Potency [7] | Potency [8] | Potency [9] | Potency [10]

CC12CCC(CC1=O)C2(C)C (stereo not drawn)
inactive: outcome [1] | Potency [2] | Potency [3] | Potency [4] | Potency [5] | outcome [6] | Potency [7] | Potency [8] | Potency [9] | Potency [10]

C=CCSCC1Nc2cc(Cl)c(S(N)(=O)=O)cc2S(=O)(=O)N1 (stereo not drawn)
inactive: outcome [1] | Potency [2] | Potency [3] | Potency [4] | Potency [5] | outcome [6] | Potency [7] | Potency [8] | Potency [9] | Potency [10]

O=C(CCOCCOCCOCCOCCC(=O)Nc1c(I)cc(I)c(C(=O)O)c1I)Nc1c(I)cc(I)c(C(=O)O)c1I
inactive: outcome [1] | Potency [2] | Potency [3] | Potency [4] | Potency [5] | outcome [6] | Potency [7] | Potency [8] | Potency [9] | Potency [10]

CC(=O)NC(Cc1ccccc1)C(=O)O (stereo not drawn)
inactive: outcome [1] | Potency [2] | Potency [3] | Potency [4] | Potency [5] | outcome [6] | Potency [7] | Potency [8] | Potency [9] | Potency [10]

CCn1cc(C(=O)O)c(=O)c2cc(F)c(N3CCN(C)CC3)cc21
inactive: activity change, negative = cytotoxicity [1] 5.85% [at 15.8 µM] | cytotoxicity increase [2] -8.3% [at 15.8 µM] | cytotoxicity [3] -1.13% [at 15.8 µM] | cytotoxicity increase [4] -17.6% [at 15.8 µM] | cytotoxicity increase [5] -3.43% [at 15.8 µM] | activity change, negative = cytotoxic [6] 0.92% [at 15.8 µM] | activity change, negative = cytotoxicity [7] 2.21% [at 15.8 µM] | activity change, negative = cytotoxicity [8] 7.74% [at 15.8 µM] | activity change [9] -0.608% [at 15.8 µM, stronger effect = higher value] | activity change, negative = cytotoxicity [10] 5.05% [at 15.8 µM]

C[C@H]1O[C@@H](n2cc(F)c(=O)[nH]c2=O)[C@H](O)[C@@H]1O
inactive: outcome [1] | Potency [2] | Potency [3] | Potency [4] | Potency [5] | outcome [6] | Potency [7] | Potency [8] | Potency [9] | Potency [10]

COC(=O)CCCC(=O)O
inactive: outcome [1] | Potency [2] | Potency [3] | Potency [4] | Potency [5] | outcome [6] | Potency [7] | Potency [8] | Potency [9] | Potency [10]

COCc1ccc(COC)cc1
inactive: outcome [1] | Potency [2] | Potency [3] | Potency [4] | Potency [5] | outcome [6] | Potency [7] | Potency [8] | Potency [9] | Potency [10]

Cc1nc(-c2ccc(OCC(C)C)c(C#N)c2)sc1C(=O)O
inactive: outcome [1] | Potency [2] | Potency [3] | Potency [4] | Potency [5] | outcome [6] | Potency [7] | Potency [8] | Potency [9] | Potency [10]

CC(C)c1ccc2oc3nc(N)c(C(=O)O)cc3c(=O)c2c1
inactive: outcome [1] | Potency [2] | Potency [3] | Potency [4] | Potency [5] | outcome [6] | Potency [7] | Potency [8] | Potency [9] | Potency [10]

NC(N)=NS(=O)(=O)c1ccc(N)cc1
inactive: outcome [1] | Potency [2] | Potency [3] | Potency [4] | Potency [5] | outcome [6] | Potency [7] | Potency [8] | Potency [9] | Potency [10]

CCCCOCC(C)OCC(C)O (stereo not drawn)
inactive: outcome [1] | Potency [2] | Potency [3] | Potency [4] | Potency [5] | outcome [6] | Potency [7] | Potency [8] | Potency [9] | Potency [10]

CCCC=O
inactive: outcome [1] | Potency [2] | Potency [3] | Potency [4] | Potency [5] | outcome [6] | Potency [7] | Potency [8] | Potency [9] | Potency [10]

COCCOC(=O)CC#N
inactive: outcome [1] | Potency [2] | Potency [3] | Potency [4] | Potency [5] | outcome [6] | Potency [7] | Potency [8] | Potency [9] | Potency [10]

CC(C)(C)CC(C)(C)N
inactive: outcome [1] | Potency [2] | Potency [3] | Potency [4] | Potency [5] | outcome [6] | Potency [7] | Potency [8] | Potency [9] | Potency [10]

C=CCn1c(=O)n([C@@H]2O[C@H](CO)[C@@H](O)[C@H]2O)c2nc(N)[nH]c(=O)c21
inactive: outcome [1] | Potency [2] | Potency [3] | Potency [4] | Potency [5] | outcome [6] | Potency [7] | Potency [8] | Potency [9] | Potency [10]

CCC(C)(C)C1CCC(OC)CC1 (stereo not drawn)
inactive: outcome [1] | Potency [2] | Potency [3] | Potency [4] | Potency [5] | outcome [6] | Potency [8] | Potency [9]

C[N+](C)(C)CC[N+]1(C)Cc2c(Cl)c(Cl)c(Cl)c(Cl)c2C1
inactive: outcome [1] | Potency [2] | Potency [3] | Potency [4] | Potency [5] | outcome [6] | Potency [7] | Potency [8] | Potency [9] | Potency [10]

CCCC(C)CO (stereo not drawn)
inactive: outcome [1] | Potency [2] | Potency [3] | Potency [4] | Potency [5] | outcome [6] | Potency [7] | Potency [8] | Potency [9] | Potency [10]
